The values that follow come from the supplement of paper PMC3898565.

± gives the uncertainty stated by the source.
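Further: viable cell number estimated from Alamar Blue fluorescence read at 560/90, part of a single-dose primary screen of an FDA-approved drug library.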

The test system of the test is U87. The test can be described thus: cell viability relative to vehicle control; higher = less growth inhibition (less active). Particulars: 10 µM; 72 h.
With `C[C@@H]1CN(CCCn2c3ccccc3c3ccccc32)C[C@H](C)N1` [Rimcazole], the cell viability stood at 109 ± 1.3%. The same measure for `CC(C)NCC(O)COc1ccc(COCCOC(C)C)cc1` (centres undefined): 104 ± 2.4%. In the case of `CNCCCCOc1ccccc1Cc1ccccc1` [Bifemelane], the cell viability was 96.1 ± 9.1%. Next, `CCOC(=O)N1CCC(=C2c3ccc(Cl)cc3CCc3cccnc32)CC1`: 102 ± 2.4%.

Consider `CC1CCN(CCCC(=O)c2ccc(F)cc2)CC1` [Metylperon], for which the cell viability was found to be 106 ± 1.2%. The same measure for `COc1ccccc1OCCNCC(O)COc1cccc2[nH]c3ccccc3c12` (centres undefined) [Carvedilol]: 105 ± 2.2%; for `O=[N+]([O-])c1cccc2cn[nH]c12`: 107 ± 1.1%; for `Nc1ccn([C@H]2CC[C@@H](CO)O2)c(=O)n1`: 100 ± 2.5%.

Consider `COC1=C(OC)C(=O)C(CCCCCCCCCCO)=C(C)C1=O`, for which the cell viability is 93.41 ± 0.38%. The same measure for `COc1cc2nc(N3CCN(C(=O)C4CCCO4)CC3)nc(N)c2cc1OC` (centres undefined) [Terazosin]: 100.6 ± 0.86%. The same measure for `Cc1c(O)cccc1C(=O)N[C@@H](CSc1ccccc1)[C@H](O)CN1C[C@H]2CCCC[C@H]2C[C@H]1C(=O)NC(C)(C)C`: 102.1 ± 1%. Take `C[C@]12C[C@H](O)[C@H]3[C@@H](CCC4=CC(=O)CC[C@@]43C)[C@@H]1CC[C@@H]2C(=O)CO`: the cell viability turned out to be 105 ± 1.5%. Take `O=C(O)CCc1nc(-c2ccccc2)c(-c2ccccc2)o1`: the cell viability is 129 ± 2.2%. The same measure for `CN(C)CC/C=C1/c2ccccc2COc2ccc(CC(=O)O)cc21`: 95.88 ± 0.86%. The same measure for `CC(Cc1ccccc1)(NC(=O)CN)c1ccccc1` (racemic): 93.1 ± 3.1%; for `Fc1ccc([C@@H]2CCNC[C@H]2COc2ccc3c(c2)OCO3)cc1`: 104.5 ± 1%; for `COc1cc(C[C@@H](CO)[C@H](CO)Cc2ccc(O)c(OC)c2)ccc1O`: 96.4 ± 14%. The same measure for `CS(=O)(=O)c1ccc(-c2cc(Br)sc2-c2ccc(F)cc2)cc1`: 107.7 ± 0.82%; for `CC[C@H]1OC(=O)[C@H](C)[C@@H](O[C@H]2C[C@@](C)(OC)[C@@H](O)[C@H](C)O2)[C@H](C)[C@@H](O[C@@H]2O[C@H](C)C[C@H](N(C)C)[C@H]2O)[C@](C)(OC)C[C@@H](C)C(=O)[C@H](C)[C@@H](O)[C@]1(C)O`: 107 ± 1.2%. With `COc1ccc(CC2c3cc(OC)c(OC)cc3CC[N+]2(C)CCC(=O)OCCCCCOC(=O)CC[N+]2(C)CCc3cc(OC)c(OC)cc3C2Cc2ccc(OC)c(OC)c2)cc1OC` (centres undefined), the cell viability came to 110 ± 0.2%.

Take `O=C1Nc2ccccc2/C1=C1/Nc2ccccc2C1=O` [indirubin]: the cell viability was 99.6 ± 1.4%. Next, `COc1cccc2c1C(=O)c1c(O)c3c(c(O)c1C2=O)C[C@@](O)(C(=O)CO)C[C@@H]3O[C@H]1C[C@H](N)[C@H](O)[C@H](C)O1`: 23.5 ± 4%; `CC(C)(C)NC(=O)[C@@H]1CN(Cc2cccnc2)CCN1C[C@@H](O)C[C@@H](Cc1ccccc1)C(=O)N[C@H]1c2ccccc2C[C@H]1O`: 105.6 ± 0.74%. Next, `CO[C@H]1/C=C/O[C@@]2(C)Oc3c(C)c(O)c4c(O)c(c(/C=N/N5CCN(C6CCCC6)CC5)c(O)c4c3C2=O)NC(=O)/C(C)=C\C=C\[C@H](C)[C@H](O)[C@@H](C)[C@@H](O)[C@@H](C)[C@H](OC(C)=O)[C@@H]1C`: 93.7 ± 1.3%. In the case of `CN1CCN(CCCN2c3ccccc3Sc3ccc(C(F)(F)F)cc32)CC1` [Trifluoperazine], the cell viability amounted to 103 ± 0.17%. The same measure for `CC(C)[C@H]1CC[C@H](C(=O)N[C@H](Cc2ccccc2)C(=O)O)CC1`: 108 ± 1.6%.

On to `COc1cc(C)nc(-n2nc(C)cc2OC)n1`, for which the cell viability came out at 104 ± 1.9%. Next, `CCOC(=O)C1=C(C)NC(C)=C(C(=O)OC)C1c1cccc([N+](=O)[O-])c1` (centres undefined): 98.9 ± 2.8%; `C[C@]12C=CC(=O)C=C1CC[C@@H]1[C@@H]2[C@@H](O)C[C@@]2(C)[C@H]1CC[C@]2(O)C(=O)COC(=O)CCC(=O)O`: 104 ± 0.49%; `Clc1ccccc1C(c1ccccc1)(c1ccccc1)n1ccnc1`: 107.5 ± 0.99%.

With `CCCCCNC(=N)N/N=C/c1c[nH]c2ccc(OC)cc12`, the cell viability turned out to be 108 ± 1.2%. Next, `COc1ccc(CN2CCN(C(c3ccc(F)cc3)c3ccc(F)cc3)CC2)c(OC)c1OC`: 69.3 ± 8.6%; `C[C@H]1[C@H](OC(=O)CCC(=O)O)O[C@@H]2O[C@@]3(C)CC[C@H]4[C@H](C)CC[C@@H]1[C@@]24OO3`: 98.9 ± 1.1%. The same measure for `COCCCC/C(=N\OCCN)c1ccc(C(F)(F)F)cc1` [Fluvoxamine]: 106 ± 1.5%; for `Cc1nccn1CC1CCc2c(c3ccccc3n2C)C1=O` (centres undefined) [Ondansetron]: 99.8 ± 1.5%. The same measure for `COc1ccc(C2CNC(=O)C2)cc1OC1CCCC1` (centres undefined): 99.3 ± 1.2%. In the case of `CC[C@H](C)C(=O)O[C@H]1CCC=C2C=C[C@H](C)[C@H](CC[C@@H]3C[C@@H](O)CC(=O)O3)[C@H]21` [mevastatin], the cell viability turned out to be 89.1 ± 3.1%. Take `CC[C@]1(O)C[C@H]2CN(CCc3c([nH]c4ccccc34)[C@@](C(=O)OC)(c3cc4c(cc3OC)N(C=O)[C@H]3[C@@](O)(C(=O)OC)[C@H](OC(C)=O)[C@]5(CC)C=CCN6CC[C@]43[C@@H]65)C2)C1`: the cell viability stood at 25.9 ± 3.1%. The same measure for `CC(=O)SCC(Cc1ccccc1)C(=O)NCC(=O)OCc1ccccc1` (centres undefined): 103 ± 2%.

Usually cell viability stands for a read-out of living cells in per cent, often relative to untreated cells.
